High-throughput results (PubChem BioAssay)
Mtb hypoxia rep: reduces hypoxia-regulated biosensor signal in M. tuberculosis; M. tuberculosis hypoxia-regulated fluorescent reporter, fluorescence; fluorescence inhibition, % (concentration not given with the values); hit rate 0.1% among 300,000; in the data active = fluorescence inhibition mostly above about 23%, no sharp cut-off; inactive = mostly below about 17%
Mtb betalactam: beta-lactam sensitization of Mtb H37Rv; inhibition, % at 25 µM; hit rate 0.27% among 330,000; M. tuberculosis H37Rv growth with meropenem, percent inhibition;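 also: growth measured after seven days incubation then overnight dye step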
Mtb UGM inh: inhibitors of M. tuberculosis UDP-galactopyranose mutase; hit rate 0.06% among 320,000; P9WIQ1; purified UGM, fluorescence polarization probe displacement; inhibition, % at 10 µM; AID 504406; in the data active = inhibition above about 10%, passing the limit was not always enough
RecA intein inh: Mtb RecA intein splicing inhibition. P9WHJ3. cell-free RecA intein splicing, fluorescence. inhibition, % (test concentration not listed). hit rate 0.75% among 290,000. AID 2221; in the data active = inhibition above about 30%
Rv3671c inh: inhibits the M. tuberculosis serine protease Rv3671c. P9WHR9. inhibition, % at 5.96 µM. hit rate 0.048% among 320,000; in the data active = inhibition above about 38%;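 also: extracellular domain of Rv3671c used as enzyme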
GFP chromo cs: counter-screen GFP chromophore formation inhibition. shares compounds with RecA intein inh. cell-free GFP chromophore formation, fluorescence. EC50, µM. hit rate 83% among 2,100. AID 434968
Hits are given with their value; n = inactive; x = no result shown. In the library only some 0.77% were active in any assay of this set; here they are far more common. Unless noted, no rule for the calls is given here.

SMILES	Mtb hypoxia rep	Mtb betalactam	Mtb UGM inh	RecA intein inh	Rv3671c inh	GFP chromo cs
CCC1C(=O)N(c2nc(C)cc(C)n2)N=C1C (configuration not stated)	n	n	n	67	n	20
CC=CC(=O)Nc1cccc(C2=NOC3(C2)CC(C(N)=O)N(C(=O)CC(c2ccccc2)c2ccccc2)C3)c1 (configuration not stated)	n	x	x	x	x	x
CC1=NN(c2ccccc2)C(=O)/C1=C\c1cn(CCC#N)nc1-c1ccc(Cl)cc1	x	n	n	37	n	10
Cc1cc(C)cc(NC(=S)N=Nc2c(O)n(C)c3ccc(S(=O)(=O)N4CCOCC4)cc23)c1	n	n	n	n	n	x
O=C(CCl)NN=C(c1ccccc1)c1ccccc1	n	n	n	59	n	26
O=C(CSCC(=O)Nc1ccccc1)N/N=C/c1c(O)ccc2ccccc12	x	x	n	n	n	x
CCC(C)C(C(=O)N1CCN(C(=O)OC(C)(C)C)CC1)n1cc(CCCCNC(=O)OC(C)(C)C)nn1 (configuration not stated)	n	x	x	x	x	x
O=C(Cn1cnc2c(nnn2Cc2ccccc2F)c1=O)N1CCN(c2ccccc2)CC1	n	n	n	n	n	x
CCOc1ccc(N=Nc2c(N)[nH][nH]c2=O)cc1	n	n	n	54	n	18
Cc1ccc(C2C3C(=O)N(c4ccccc4)C(=O)C3[C@]3(C)C(=O)N(Cc4ccc(-c5ccccc5)cc4)CC(=O)N23)o1 (some centres not stated)	n	x	x	x	x	x
CN(C1=C(NC(=O)c2ccccc2)C(=O)c2ccccc2C1=O)C1CCS(=O)(=O)C1 (configuration not stated)	n	n	n	93	n	2.7
CC(=O)OCCNc1cc(SCc2ccco2)c2nonc2c1[N+](=O)[O-]	n	n	n	78	n	11
COc1cccc(C(C[N+](=O)[O-])c2c(C)[nH]n(-c3ccccc3)c2=O)c1 (configuration not stated)	x	n	n	96	n	27
CCCCC(=O)O[C@]1(C(=O)CO)CCC2C3CCC4=CC(=O)CC[C@]4(C)C3C(O)C[C@@]21C (some centres not stated)	n	x	x	x	x	x
O=[N+]([O-])c1c(NCCCO)cc(N2CCCCCC2)c2nonc12	n	n	n	n	n	x
Cn1ccnc1Sc1cc(NCCCO)c([N+](=O)[O-])c2nonc12	x	n	n	67	n	14
C=CCN1c2ccccc2[C@]23CC(C(=O)OC)N(C(C)=O)C2=NC(C(=O)OC)=C(C(=O)OC)C13 (some centres not stated)	n	x	x	x	x	x
Cc1ccc(NC(=O)c2ccc(OC(=O)c3ccco3)cc2)cc1	n	n	n	n	n	x
Cc1cccc(NC(=S)N=Nc2c(O)n(C)c3ccc(S(=O)(=O)N4CCOCC4)cc23)c1	n	n	n	n	n	x
CC(C)c1nnc(NC(=O)c2nc(S(=O)(=O)Cc3ccccc3)ncc2Cl)s1	x	n	n	79	n	n
O=C1NC(=O)C(=Cc2ccc(Oc3ccc([N+](=O)[O-])cc3)cc2)C(=O)N1	n	n	n	68	n	n
CCC(CC)C(=O)NCc1ccc2c(c1)cc(C)n2C	n	n	n	31	n	n
CN(C)C(=O)c1ccc(N=Nc2c(O)c3ccccc3[nH]c2=O)cc1	n	x	x	x	x	x
CCCc1nnc(NC(=O)c2nc(S(=O)(=O)Cc3ccc(C)cc3)ncc2Cl)s1	x	n	n	85	n	n
O=c1c2ccccc2nc2c3ccccc3c3nncn3n12	n	x	x	n	x	x
SMILES	Mtb hypoxia rep	Mtb betalactam	Mtb UGM inh	RecA intein inh	Rv3671c inh	GFP chromo cs
CN(C)C(=S)N=Nc1[nH]c2ccccc2c1O	n	n	n	59	n	8.2
CC1=CC(=Nc2c(C)n(C)n(-c3ccccc3)c2=O)C=CC1=O	x	n	n	57	n	27
COC(=O)C1=C(c2cccc(C#N)c2)CC2CCC1N2C(=O)NCCOc1ccccc1Cl (configuration not stated)	n	x	x	x	x	x
COc1ccc(C(=O)Nc2ccncc2)cc1[N+](=O)[O-]	n	n	n	39	x	n
CCOC(=O)Cc1[nH]nc2c1C(Cc1ccccc1)C(C#N)=C(N)O2 (configuration not stated)	n	n	n	n	n	x
Cc1ccc(C2C3C(=O)N(c4ccccc4)C(=O)C3[C@]3(C)C(=O)N(CC4CC4)CC(=O)N23)o1 (some centres not stated)	n	x	x	x	x	x
COc1ccc(NC(=O)N(C)CC2Oc3c(NS(=O)(=O)c4cccs4)cccc3C(=O)N(C(C)CO)CC2C)cc1 (configuration not stated)	n	x	x	x	x	x
Cc1cc(C)c(C(CC(=O)c2cccs2)C(C#N)C#N)c(C)c1 (configuration not stated)	n	n	n	83	n	8.6
O=c1cc(-c2ccc(O)cc2)oc2c(C3OC(CO)C(O)C(O)C3O)c(O)cc(O)c12 (configuration not stated)	n	x	x	x	x	x
COCCN=C1NC(c2ccccc2)C(C(=O)OC)=C(C)N1Cc1ccccc1 (configuration not stated)	n	x	x	x	x	x
O=[N+]([O-])c1c(NCCCO)cc(SCc2ccco2)c2nonc12	n	n	n	65	n	27
Cc1cc(C)n(C2CC(=O)N(c3ccccc3)C2=O)n1 (configuration not stated)	n	n	n	n	n	x
CN(C(=O)C(Cl)Cl)c1ccc(OC(=O)c2ccco2)cc1	n	n	n	36	n	n
O=C(c1cc(F)c(F)cc1Cl)N1CCN(c2ccc([N+](=O)[O-])c3ncccc23)CC1	n	n	n	32	n	23
COc1cc2c(c(OC)c1OC)-c1c(cc3c(c1OC)OCO3)C1OC2C(C)C1C (configuration not stated)	n	x	x	x	x	x
CC(=O)OCCNc1cc(Sc2nc3ccccc3[nH]2)c2nonc2c1[N+](=O)[O-]	x	n	n	n	n	x
CCOC(=O)Cc1c(C)c2c(C)nn(-c3ccccc3)c2oc1=O	n	n	n	n	n	x
O=C(CCCN1C(=O)/C(=C\c2cccs2)SC1=S)Nc1ccc(C(=O)O)cc1	n	n	n	n	n	x
CSc1nnc(NC(=O)c2nc(S(=O)(=O)Cc3ccccc3)ncc2Cl)s1	x	n	n	72	n	30
C(=N\Nc1nncc2ccccc12)/c1ccccn1	x	n	n	38	n	10
O=[N+]([O-])/C(C(Cl)=C(Cl)Cl)=C(/Sc1ccccc1)N1CCCCC1	n	n	n	34	n	n
Cc1[nH]n(-c2ccccc2)c(=O)c1C(C[N+](=O)[O-])c1ccc(Br)cc1 (configuration not stated)	x	n	n	77	n	17
Cc1ccc(-c2ccc(C3C4C=CCC[C@@]4(C)C(=O)N3Cc3ccccc3)c(F)c2)cc1 (some centres not stated)	n	x	x	x	x	x
Fc1cccc(/C=N/Nc2nncc3ccccc23)c1	x	n	n	n	n	x
CC1=CC(=Nc2c(C)n(C)n(-c3ccccc3)c2=O)C=C(C)C1=O	n	n	n	n	n	x
COc1ccc(CN(CCC(c2ccccc2)c2ccc(OC(C)C)cc2)C(=O)CCl)cc1OC (configuration not stated)	n	n	n	83	n	0.4
Nc1ccc2c(c1)C(=O)C(=O)c1ccccc1-2	x	n	n	97	n	5.1
